# Experimental data as given in PubChem BioAssay (Tox21).
# Values joined by “and” are separate entries in the source; they are usually repeats but may differ in a detail not shown here. Equal entries are not always repeated. Inconclusive results are not listed. A call without a number means that no potency is given here. Some structures have more than one record in an assay (separate samples or runs), and their calls can disagree. Active and inactive are the calls of the source. Unless noted, the call rests on the fitted dose curve; in most records, active means well fitted curve in the direction sought with a large enough effect in the repeat runs; inconclusive means weak or mixed curves; inactive means no such curve, though single readings can be large; an effect the other way counts as inactive or inconclusive.
# Legend:
# [1] = qHTS assay to identify small molecule antagonists of the constitutive androstane receptor (CAR) signaling pathway - cell viability counter screen (AID 1224837); further: series mostly up to about 92 µM; nearly all actives have a fitted effect of over 45% in size
# Summary of the method: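 Using CellTiter-Fluor, viability is scored in HepG2 cells stably carrying hCAR and a 2.2kb CYP2B6 reporter after 23 hr compound exposure across 15 concentrations, with CITCO present at 50 nM.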
# [2] = qHTS assay to identify small molecule antagonists of the estrogen related receptor signaling pathway with the pleiotropic PPARgamma coactivator (PGC) from Tox21 10K library - cell viability counter screen (AID 1224840; active means well fitted cell-killing curve with a large enough effect in the repeat runs, not every such curve was filed as active; further: nearly all actives have a fitted effect of over 40% in size; further: potency means the concentration at half of the fitted maximal effect)
# Summary of the method: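 Here the PGC/ERR cells serve as a cytotoxicity control: they are exposed to compounds for 17.5 hours at 37 C, and live-cell signal is quantified using CellTiter-Fluor fluorescence.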
# [3] = qHTS assay to identify small molecule agonists of the hypoxia (HIF-1) signaling pathway - cell viability counter screen (AID 1224844; calls by dose curve; further: nearly all actives have a fitted effect of over 50% in size; further: potency means the concentration at half of the fitted maximal effect)
# Summary of the method: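 Multiplexed with the HRE beta-lactamase assay, this viability read used CellTiter-Glo luminescence (30 min, RT) on HRE-bla ME-180 cells treated 17 hrs with compounds in 0.5% dialyzed FBS medium.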
# [4] = qHTS assay to identify small molecule agonists of H2AX (AID 1224845; active means well fitted activation curve with a large enough effect in the signal ratio in the repeat runs, not every such curve was filed as active; the % refers to the signal ratio; further: potency means the concentration at half of the fitted maximal effect)
# Summary of the method: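 Phospho-H2AX Ser139 measured by HTRF (ex 320 nm; em 665 and 620 nm) after 24 hr antibody incubation. Compounds, 15 concentrations, 0.76% DMSO, were applied to CHO-K1 cells for 3hr at 37C before lysis.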
# [5] = qHTS assay to identify small molecule agonists of the hypoxia (HIF-1) signaling pathway (AID 1224846; active means well fitted activation curve with a large enough effect in the signal ratio in the repeat runs, not every such curve was filed as active; the % refers to the signal ratio)
# Summary of the method: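 Hypoxia-pathway activation was scored as increased beta-lactamase from an HRE-controlled reporter in ME-180 cells; plated at 2,000 cells per well with 0.5% dialyzed FBS, they were exposed 17 hrs to compounds and then given CCF4-AM.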
# [6] = qHTS assay to identify small molecule agonists of H2AX - cell viability counter screen (AID 1224847; calls by dose curve; further: nearly all actives have a fitted effect of over 30% in size; further: potency means the concentration at half of the fitted maximal effect)
# Summary of the method: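 Counter-screen for viability: CellTiter-Glo ATP luminescence read after 3 h compound treatment (15-point titration, 0.76% DMSO final) of CHO-K1 cells at 37C, with 30 min room-temperature reagent incubation.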
# [7] = qHTS RealTime-Glo MT Cell Viability Assay in HepG2 cells - 24 hour (AID 1224867); further: nearly all actives have a fitted effect of over 50% in size; further: potency means the concentration at half of the fitted maximal effect
# Summary of the method: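 Cells + NanoLuc/prosubstrate dispensed (600 cells/well) → 5 h at 37 C/5% CO2 → compounds in DMSO transferred → 40 h incubation at 37 C, luminescence read at 0, 8, 16, 24, 32, 40 h.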
# [8] = qHTS RealTime-Glo MT Cell Viability Assay in HEK293 cells - 32 hour (AID 1224868); further: nearly all actives have a fitted effect of over 50% in size; further: potency means the concentration at half of the fitted maximal effect
# Summary of the method: (§1)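 Tox21 10K qHTS, HEK293, 600 cells/well, RealTime-Glo reagent co-dispensed with cells; 5 h preincubation, compound by pintool, 37 C, luminescence at 0–40 h.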
# [9] = A CellTox Green Cytotoxicity Assay to monitor cytotoxicity in HEK293 cells - 0 hour (AID 1224869); further: nearly all actives have a fitted effect of over 50% in size; further: potency means the concentration at half of the fitted maximal effect
# Summary of the method: (§2)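 Seeding of HEK293 cells together with cytotoxicity dye preceded a 5 h incubation at 37 C/5% CO2. Test compounds in DMSO were then added and fluorescence monitored across 40 h.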
# [10] = qHTS RealTime-Glo MT Cell Viability Assay in HepG2 cells - 40 hour (AID 1224870); further: nearly all actives have a fitted effect of over 50% in size; further: potency means the concentration at half of the fitted maximal effect
# Summary of the method: (§3)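 Real-time viability: cells seeded at 600 per well together with NanoLuc and cell-permeant prosubstrate, compounds added after 5 h incubation. Luminescence tracked at 0, 8, 16, 24, 32 and 40 h of exposure.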
# [11] = A CellTox Green Cytotoxicity Assay to monitor cytotoxicity in HEK293 cells - 40 hour (AID 1224871); further: nearly all actives have a fitted effect of over 45% in size; further: potency means the concentration at half of the fitted maximal effect
# Summary of the method: as §2
# [12] = qHTS RealTime-Glo MT Cell Viability Assay in HEK293 cells - 16 hour (AID 1224872); further: nearly all actives have a fitted effect of over 50% in size; further: potency means the concentration at half of the fitted maximal effect
# Summary of the method: as §1
# [13] = qHTS RealTime-Glo MT Cell Viability Assay in HepG2 cells - 8 hour (AID 1224873); further: nearly all actives have a fitted effect of over 55% in size; further: potency means the concentration at half of the fitted maximal effect
# Summary of the method: as §3
# [14] = qHTS RealTime-Glo MT Cell Viability Assay in HEK293 cells - 40 hour (AID 1224874); settings: RealTime-Glo luminescence; max response: stronger effect = lower value; further: nearly all actives have a fitted effect of over 50% in size; further: potency means the concentration at half of the fitted maximal effect
# Summary of the method: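 Tox21 screen in HEK293 using RealTime-Glo MT chemistry, with cells and reagent co-dispensed. Luminescence proportional to viable cell number was captured at intervals during 40 h compound exposure at 37 C.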
# [15] = target: Thyrotropin receptor (Homo sapiens) (UniProt P16473); test: qHTS assay to identify small molecule agonists of the thyroid stimulating hormone receptor (TSHR) signaling pathway (AID 1224843; calls by dose curve; further: nearly all actives have a fitted effect of over 45% in size)
# Thyrotropin receptor (Homo sapiens), sequence (P16473 whole entry, looked up): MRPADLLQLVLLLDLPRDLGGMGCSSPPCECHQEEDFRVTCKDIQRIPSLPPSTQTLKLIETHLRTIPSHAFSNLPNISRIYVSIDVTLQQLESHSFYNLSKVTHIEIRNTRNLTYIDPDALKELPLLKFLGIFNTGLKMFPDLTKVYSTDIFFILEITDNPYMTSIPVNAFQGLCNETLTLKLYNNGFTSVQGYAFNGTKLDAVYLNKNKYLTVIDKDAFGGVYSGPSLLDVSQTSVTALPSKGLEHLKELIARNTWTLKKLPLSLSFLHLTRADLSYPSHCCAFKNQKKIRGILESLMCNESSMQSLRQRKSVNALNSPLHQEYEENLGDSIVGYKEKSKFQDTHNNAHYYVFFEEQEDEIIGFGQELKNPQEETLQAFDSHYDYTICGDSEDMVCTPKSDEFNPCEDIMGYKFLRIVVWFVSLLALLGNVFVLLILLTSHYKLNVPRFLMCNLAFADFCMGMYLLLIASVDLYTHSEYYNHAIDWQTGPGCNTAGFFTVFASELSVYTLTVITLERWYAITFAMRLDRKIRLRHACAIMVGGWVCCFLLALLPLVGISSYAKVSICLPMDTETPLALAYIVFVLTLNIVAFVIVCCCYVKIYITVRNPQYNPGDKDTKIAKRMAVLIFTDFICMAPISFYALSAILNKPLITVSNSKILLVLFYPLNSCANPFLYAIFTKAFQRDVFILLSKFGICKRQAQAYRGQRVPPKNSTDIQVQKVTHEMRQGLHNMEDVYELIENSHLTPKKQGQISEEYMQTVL
# Summary of the method: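 HEK293 cells stably bearing the thyrotropin receptor were plated at 800 cells/well and challenged with compound (30 min, RT). Accumulated cAMP was quantified via cAMP-d2 competing for cryptate-tagged antibody.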
# [16] = target: Nuclear receptor subfamily 1 group I member 3 (Homo sapiens) (UniProt Q14994); test: qHTS assay to identify small molecule antagonists of the constitutive androstane receptor (CAR) signaling pathway (AID 1224838);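 further: HepG2 cells stably expressing hCAR with CYP2B6 luciferase reporter stimulated by CITCO; nearly all actives have a fitted effect of over 40% in size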; further: potency means the concentration at half of the fitted maximal effect
# Nuclear receptor subfamily 1 group I member 3 (Homo sapiens), sequence (Q14994 whole entry, looked up): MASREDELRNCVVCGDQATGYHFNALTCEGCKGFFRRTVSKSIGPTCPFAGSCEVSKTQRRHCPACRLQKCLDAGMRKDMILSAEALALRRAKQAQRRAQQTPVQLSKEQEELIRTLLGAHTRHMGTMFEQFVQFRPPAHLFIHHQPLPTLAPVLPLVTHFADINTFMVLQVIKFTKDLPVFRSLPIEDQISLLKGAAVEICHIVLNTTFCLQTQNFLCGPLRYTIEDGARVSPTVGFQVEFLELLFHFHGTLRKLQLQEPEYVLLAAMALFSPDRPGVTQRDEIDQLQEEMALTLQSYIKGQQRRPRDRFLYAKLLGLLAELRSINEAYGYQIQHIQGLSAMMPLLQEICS
# Summary of the method: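 Reporter luminescence was quantified after 24 h exposure of hCAR/CYP2B6-2.2kb double-stable HepG2 cells to compounds at 15 concentrations in the presence of 50 nM CITCO final.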
SMILES,Potency [1],Potency [2],Potency [3],Potency [4],outcome [5],Potency [6],Potency [7],Potency [8],Potency [9],Potency [10],Potency [11],Potency [12],Potency [13],max response [14],Potency [15],Potency [14],Potency [16]
COP(=O)(OC)OC=C(Cl)Cl,inactive,inactive,inactive,inactive,inactive,inactive,inactive,inactive,inactive,inactive,inactive,inactive,inactive,12.8% (inactive) and 2.89% (inactive) and 15.7% (inactive),–,–,–
CCCCn1cc[n+](C)c1C,inactive,inactive,inactive,inactive,inactive,inactive,inactive,inactive,inactive,inactive and 22.1 µM (active),inactive,inactive,inactive,-1.35% (inactive) [middle of 6 runs],–,–,–
CCCC[n+]1cccc(C)c1,inactive,inactive,inactive,inactive,inactive,inactive,inactive,inactive,inactive,inactive and 49.6 µM (active),inactive,inactive,inactive,7.15% (inactive) [middle of 6 runs],–,–,–
CCCCCCCCCCCCn1cc[n+](C)c1,–,–,–,inactive,inactive,–,–,–,inactive,–,–,–,49.4 µM (active) and inactive,14.2% (inactive),–,–,–
O=S(=O)(O)O,inactive,inactive,inactive,inactive,inactive,inactive,inactive,inactive,inactive,inactive,inactive,inactive,inactive,-2.52% (inactive) [middle of 6 runs],–,–,–
CCCCCCCCCCCC(=O)O,inactive,inactive,inactive,inactive,inactive,inactive,inactive,inactive,inactive,inactive,inactive,inactive,inactive,0.697% (inactive) and -0.0798% (inactive) and 0.587% (inactive),inactive,–,–
CCC[N+]1(C)CCCCC1,inactive,inactive,inactive,inactive,inactive,inactive,inactive,inactive,inactive,inactive and 24.6 µM (active),inactive,inactive,inactive,-1.58% (inactive) and 7.15% (inactive) and 0.391% (inactive),inactive,–,–
CCCC[n+]1ccc(C)cc1,inactive,inactive,inactive and 38.7 µM (active),inactive,inactive,inactive and 89.3 µM (active),inactive,inactive,inactive,inactive,inactive and 21.8 µM (active),34.5 µM (active) and inactive,inactive,–,–,–,–
CC[N+]1(C)CCCC1,inactive,inactive,inactive,inactive,inactive,inactive,inactive,inactive and 21.9 µM (active),inactive,inactive,inactive,inactive,inactive,3.6% (inactive) [middle of 4 runs],–,21.9 µM (active),–
CNC,inactive,inactive,inactive,inactive,inactive,inactive,inactive,inactive,inactive,inactive,inactive,inactive,inactive,5.34% (inactive) and 10.3% (inactive),–,–,–
CC(=O)O,inactive,inactive,inactive,inactive,inactive,inactive,inactive,inactive,inactive,inactive,inactive,inactive,inactive,1.59% (inactive) [middle of 4 runs],–,–,–
CN(C)[C@@H]1C(=O)C(C(N)=O)=C(O)[C@@]2(O)C(=O)C3=C(O)c4c(O)cccc4[C@@](C)(O)[C@H]3[C@H](O)[C@@H]12,inactive,inactive,inactive,–,–,inactive,inactive,inactive,inactive,inactive,inactive,inactive,inactive,8.46% (inactive) [middle of 4 runs],inactive,–,–
CCCC[N+]1(C)CCCC1,inactive,inactive,inactive,inactive,inactive,inactive,inactive,inactive,inactive,inactive and 43.9 µM (active),inactive,inactive,inactive,0.73% (inactive) [middle of 7 runs],–,–,–
Nc1ccc(-c2ccc(N)c(Cl)c2)cc1Cl,inactive,inactive and 27.3 µM (active),inactive,–,inactive,101 µM (active),inactive and 49 µM (active),12.4 µM (active) and 18.2 µM (active) and 21.9 µM (active),inactive and 38.9 µM (active),inactive and 54.9 µM (active),inactive and 43.6 µM (active),24.5 µM (active),inactive and 43.6 µM (active),–,inactive,12.4 µM (active) and 14.4 µM (active) and 12.3 µM (active),–
CCCCn1cc[n+](C)c1,inactive,inactive,inactive,inactive,inactive,inactive,inactive,inactive,inactive,inactive and 35.2 µM (active),inactive,inactive,inactive,–,–,–,–
CC(Cl)(Cl)C(=O)O,inactive,inactive,inactive,inactive,inactive,inactive,inactive,inactive,inactive,inactive,inactive,inactive,inactive,2.34% (inactive) and 8.45% (inactive) and 2.19% (inactive),inactive,–,–
CCn1cc[n+](C)c1C,inactive,inactive,inactive,inactive,inactive,inactive,inactive,inactive,inactive,inactive,inactive,inactive,inactive,-4.04% (inactive) and 1.14% (inactive) and -16.1% (inactive),–,–,–
CCCn1cc[n+](C)c1,inactive,inactive,inactive,inactive,inactive,inactive,inactive,inactive,inactive,49.4 µM (active) and inactive,inactive,inactive,inactive,9.61% (inactive) and -4.66% (inactive) and 2.37% (inactive),inactive,–,–
C[N+](C)(C)Cc1ccccc1,inactive,inactive,inactive,inactive,inactive,inactive,inactive,inactive,inactive,inactive,inactive,inactive,inactive,3.99% (inactive) and 18.8% (inactive) and -0.0813% (inactive),inactive,–,–
CCCCCCCCCCn1cc[n+](C)c1,inactive,inactive,inactive,inactive,inactive,–,inactive,–,inactive,inactive,–,inactive and 346 nM (active),inactive,–,–,–,–
Oc1cccc2cccnc12,–,2.43 µM (active) and inactive,1.1 µM (active) and inactive,1.43 µM (active) and 3.02 µM (active) and inactive,–,inactive,inactive and 3.47 µM (active),20.7 µM (active) and 5.49 µM (active) and inactive,inactive,inactive and 3.09 µM (active),–,inactive,inactive,-0.234% (inactive),–,13.9 µM (active) and 23.3 µM (active) and 12.7 µM (active),1.38 µM (active) and 770 nM (active) and inactive
CCC[N+]1(C)CCCC1,inactive,inactive,inactive,inactive,inactive,inactive,inactive,inactive,inactive,inactive and 34.9 µM (active),inactive,inactive,inactive,–,–,–,–
CCCCCCCCn1cc[n+](C)c1,–,inactive,inactive,inactive,inactive,56.3 µM (active) and 80 µM (active) and 90.5 µM (active),inactive,3.86 µM (active) and 3.12 µM (active) and 3.93 µM (active),inactive,inactive,19.4 µM (active) and 49.5 µM (active),–,inactive,–,inactive,3.46 µM (active) [middle of 4 runs],–
N#CS,inactive,inactive,inactive,inactive,–,inactive,inactive,inactive,inactive,inactive,inactive,inactive,inactive,6.52% (inactive) [middle of 4 runs],–,–,–
CCCCCCn1cc[n+](C)c1,inactive,inactive,inactive,inactive,inactive,inactive,inactive,19.7 µM (active) [middle of 5 runs],inactive,inactive and 35.4 µM (active),inactive,–,inactive,–,–,19.7 µM (active) [middle of 5 runs],–
